From PubChem
ELG1 genotoxic – induces genotoxicity in HEK293T cells with luciferase-tagged ELG1. Potency, µM (top dose mostly 46 µM), without a hit: at the highest dose activity change, positive = activation, actives largely listed as activators. HEK293T ELG1-luciferase reporter, luminescence, 16 h. 330,000 tested, 1.3% active; note: % of control where 0% means no effect; nearly all actives have a fitted effect of over 60% in size
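Reporter readout depends on ELG1 protein level, which increases with genetic stress. After 16 hr compound exposure at 37 °C, luciferase activity was quantified using ONE-Glo.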
SMN2 splice enh – SMN2 splice variant enhancement. 210,000 tested, 2.8% active. Potency, µM (titrated, usually from 46.1 µM), for inactives: at the highest dose activity change, positive = activation, most hits filed as activators. HEK293 SMN2-luciferase splicing reporter, luminescence, 30-36 h. AID 1458; note: % of control where 0% means no effect; nearly all actives have a fitted effect of over 55% in size
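HEK293 cells carry an SMN2 minigene-luciferase reporter in which exon 7 inclusion puts luciferase in frame. Cells were seeded at 2000 cells/well, attached for 10-12 hours, then exposed to compounds for 30-36 hours at 37C before ONE-Glo luminescence.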
Rab9 prom act – activators of Rab9 promoter; Huh7 Rab9 promoter-luciferase reporter, luminescence, 24 h; Potency, µM (top dose mostly 9.22 µM), for inactives: at the top dose activation, negative = inhibition, most hits filed as activators; 320,000 tested, 2.8% active; AID 485297; note: % of control where 0% means no effect; nearly all actives have a fitted effect of over 60% in size
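Huh7 cells stably carrying Rab9 promoter–luciferase reporter, plated 1500 cells/well, compound added after 2 h and incubated 24 h at 37 °C; luciferase luminescence then read after 10 min with detection reagent.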
NPC1 prom act – NPC1 promoter activation; Huh7 NPC1 promoter luciferase reporter, 24 h; Potency, µM (series often up to 9.22 µM), for inactives: at the top dose activation, most hits filed as activators; 320,000 tested, 2.4% active; note: % of control where 0% means no effect; nearly all actives have a fitted effect of over 60% in size
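Quantitative HTS used a cell-based reporter: Huh7 cells stably bearing the NPC1 promoter upstream of luciferase were treated with compounds for 24 h, and promoter activation was read as luminescence.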
ELG1 DNA repair – ELG1-dependent DNA repair inhibition; HEK293T ELG1-luciferase reporter, luminescence, 16 h; DNA damage induced by 5-fluorouridine; Potency, µM (doses to about 46.1 µM), for the others: at the top dose activity change, negative = inhibition, usual class: inhibitors; 330,000 tested, 2.3% active; AID 504467; note: % is set by controls: 0 for no effect and ±100 for the full control effect; nearly all actives have a fitted effect of over 55% in size
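Luminescence from the luciferase reporter, measured 30 min after ONE-Glo reagent at room temperature, was the read-out. Beforehand, 2,000 cells per well were exposed for 16 hr at 37 °C to 5-fluorouridine together with compound or vehicle.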
FLuc counter – inhibits or activates purified firefly luciferase, miR-21 counter-screen. P08659. Potency, µM (titrated, usually from 57.5 µM), for inactives: at the top dose activity change, negative = inhibition, hits mostly inhibitors. AID 588342. purified FLuc, Km substrates, luminescence inhibition. 360,000 tested, 6.9% active;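 note: plate controls were vehicle for no effect and reference inhibitor for full effect; nearly all actives have a fitted effect of over 55% in size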
Target sequence (P08659 whole entry, looked up): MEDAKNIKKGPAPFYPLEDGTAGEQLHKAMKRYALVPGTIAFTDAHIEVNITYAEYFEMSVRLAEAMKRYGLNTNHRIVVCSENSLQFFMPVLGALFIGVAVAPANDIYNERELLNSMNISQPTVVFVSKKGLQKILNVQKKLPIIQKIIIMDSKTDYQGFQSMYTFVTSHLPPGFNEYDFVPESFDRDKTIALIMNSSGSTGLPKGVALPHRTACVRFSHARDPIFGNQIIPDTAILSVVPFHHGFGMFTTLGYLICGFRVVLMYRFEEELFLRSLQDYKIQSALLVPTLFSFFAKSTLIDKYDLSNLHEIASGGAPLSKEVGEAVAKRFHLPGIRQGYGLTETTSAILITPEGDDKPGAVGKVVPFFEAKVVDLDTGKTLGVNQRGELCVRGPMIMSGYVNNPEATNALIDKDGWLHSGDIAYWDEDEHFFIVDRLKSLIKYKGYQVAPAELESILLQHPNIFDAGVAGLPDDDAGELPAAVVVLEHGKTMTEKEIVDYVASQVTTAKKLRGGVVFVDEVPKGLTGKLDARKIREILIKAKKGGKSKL
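Purified P. pyralis luciferase, 10 nM final, with Km-level 10 uM D-luciferin and 10 uM ATP in 50 mM Tris acetate pH 7.5, 10 mM Mg acetate, 0.01% Tween-20, 0.05% BSA; 6-point qHTS titration about 60 µM downward; luminescence read.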
* marks the source's active call; other numbers are inactive results; ? = inconclusive; . = no result given; [ ] = dose if it differs, or a comment. In the library only some 9.2% were active in any assay of this set; here they are far more common. Calls come from the whole dose curve; as a rule, active = well fitted curve in the direction sought with a large enough effect; inconclusive = small, poorly fitted or top-dose-only effect, or another doubt; inactive = no such curve, though single readings can be large; an effect the other way counts as inactive or inconclusive. Potency is the fitted concentration of half-maximal effect.

SMILES	ELG1 genotoxic	SMN2 splice enh	Rab9 prom act	NPC1 prom act	ELG1 DNA repair	FLuc counter
COC(=O)c1ccc(CNC(=O)/C=C/c2cc([N+](=O)[O-])ccc2OC(F)F)cc1	-1%	0%	-2%	-1%	10µM*	0%
CCCCCN(C(=O)CCC(=O)OCC(=O)c1ccc(C(C)(C)C)cc1)c1c(N)n(CCCC)c(=O)[nH]c1=O	-2%	.	24%	18%	?	?
Nc1ccccc1[N+](=O)[O-]	.	-11%	.	.	.	.
CN(C)CCCN(C(=O)c1ccc(S(=O)(=O)N2CCOCC2)cc1)c1nc2ccc(F)cc2s1	7%	.	-4%	4%	?	3%
O=C(O)Cn1nnc(COc2ccccc2)n1	-1%	.	-3%	-4%	-3%	-4%
COc1ccc(OC)c(NC(=O)c2cc3ccccc3cc2OC)c1	2%	.	7%	2%	3%	24µM*
N=C1C(c2nc(-c3ccc(F)cc3)cs2)=C(O)CN1Cc1ccc(Cl)cc1	13%	-10%	-3%	-3%	?	2%
COc1cccc(NC(=O)c2oc3ccccc3c2NC(C)=O)c1	?	?	3.5µM*	?	?	?
Cc1cc(=O)oc2cc(NC(=O)C(C)Oc3cccc(Cl)c3)ccc12 (centres undefined)	8%	.	2%	10%	?	1%
Cn1cccc1/C=C1\SC(=Nc2cccc(O)c2)NC1=O	?	.	?	12%	?	12µM*
CCN1CCCC1CNC(=O)C(=O)NC(C)C (centres undefined)	0%	6%	-3%	3%	21%	1%
CCOC(=O)CNc1c(-c2ccc(O)cc2)nc2ccc(Cl)cn12	?	38%	29%	20%	?	15µM*
CS(=O)(=O)c1cccc(C(=O)Nc2cccc(-c3nc4ccccc4[nH]3)c2)c1	-2%	.	13%	19%	-22%	12µM*
CC1CCN(C(=O)Nc2ccc3nsnc3c2)CC1	?	13%	4.5µM*	?	0%	13µM*
CCC(C)NC(=O)Cn1c(=O)n(-c2cc(OC)cc(OC)c2)c(=O)c2ccccc21 (centres undefined)	.	5%	.	.	.	1%
Cc1ccc(OCCOCCN(C)C)c(Cl)c1	0%	14%	-11%	-2%	16%	-2%
CCn1cc(/C=C/c2cc[n+](C)cc2)c2ccccc21	-8%	.	-43%	-42%	2.9µM*	0%
CSCCC(NC(=O)c1cccc(C)c1)C(=O)OCC(=O)NC(=O)c1cccn1C (centres undefined)	3%	.	-4%	0%	2%	?
CNS(=O)(=O)c1cccc(C(=O)NNC(=O)c2ccc(COc3ccccc3)cc2)c1	-22%	.	-3%	1%	-25%	3%
O=C(CSc1n[nH]c(-c2cccs2)n1)N1CCOCC1	1%	.	.	.	?	.
CCOC(=O)c1nn(-c2ccc3c(c2)OCCO3)cc1O	8.2µM*	?	2.8µM*	2.8µM*	?	3µM*
O=C(Nc1ccc(F)c(Cl)c1)c1ccc2c(=O)n3c(nc2c1)CCCCC3	-9%	.	1.8µM*	3.2µM*	?	6.7µM*
Cc1cccc(N2C(=O)CC(c3ccc(F)cc3)C3=C2COC3=O)c1 (centres undefined)	0%	-1%	-4%	-5%	-2%	-2%
CC(=O)/C(C#N)=C1\NC(=O)C(Cc2ccc(C)c(C)c2)S1 (centres undefined)	-1%	?	11%	10%	?	21µM*
Cc1ccc(Nc2nc3nonc3[nH]c2=O)cc1	?	17%	?	28%	?	15µM*
SMILES	ELG1 genotoxic	SMN2 splice enh	Rab9 prom act	NPC1 prom act	ELG1 DNA repair	FLuc counter
NC(=O)N/N=C/c1cn(-c2ccccc2)nc1-c1cccnc1	6%	.	-2%	1%	17%	9.5µM*
CC(C)CC(=O)Nc1nnc(S(=O)(=O)N2CCCCCC2)s1	1%	.	-11%	-3%	3%	?
CCCc1cc(C(=O)Nc2cccc(Cl)c2C)no1	18µM*	.	?	?	?	24µM*
Cc1ccc(NC(=O)c2cc3cccc([N+](=O)[O-])c3[nH]2)cc1	?	.	1.3µM*	3.2µM*	?	2.4µM*
Cc1ccc(NC(=S)NCCC2=CCCCC2)cc1	17%	20µM*	3.5µM*	?	?	?
Cc1cc(C)n2nc(C(=O)N/N=C/c3cccs3)nc2n1	0%	.	-3%	0%	15%	2%
O=C(c1ccc(CS(=O)(=O)c2ccc(Br)cc2)o1)N1CCN(c2ccccn2)CC1	-7%	-5%	-4%	3%	18µM*	-3%
CCCc1ccc(OCc2ccc(C(=O)N3CCN(c4ccccn4)CC3)o2)c(OC)c1	-31%	?	?	?	16µM*	?
CCN(CC)c1ccc(Nc2cc3n(c(=O)n2)CCc2cc(OC)c(OC)cc2-3)cc1	0%	.	17%	1%	5.2µM*	24µM*
CCOC(=O)c1sc2nc(C)nc(NCc3cccnc3)c2c1C	-3%	-3%	4%	1%	15µM*	-3%
Cn1nnnc1NCc1cccc(Cl)c1Cl	2%	20%	-8%	-1%	-9%	-2%
Cc1cccc(C)c1NC(=O)C1CCCN(S(=O)(=O)c2c(C)noc2/C=C/N(C)C)C1 (centres undefined)	.	-6%	.	.	.	-1%
CC#CCN1c2ccccc2[C@]23C[C@@H](C(=O)OC)N(C(=O)c4cccs4)C2=NC(C(=O)OC)=C(C(=O)OC)[C@H]13	.	-7%[9.22 µM]	.	.	.	.
COc1cc(/C=C(\C#N)C(=O)Nc2ccccn2)ccc1O	?	.	-2%	-3%	?	11µM*
CCn1c(COc2ccccc2)nc2ccccc21	21%	3%	2%	2%	?	?
COc1ccc(/C=C2\S/C(=N/S(=O)(=O)c3cccs3)NC2=O)cc1	-1%	9%	-1%	-4%	-5%	19µM*
Cc1cc(NC(=O)Cn2cnc3sc(C)c(C)c3c2=O)no1	1%	.	.	.	0%	.
COCCN=c1scc(-c2ccco2)n1/N=C/c1ccc(O)c(O)c1O	9%	7%	-5%	-4%	20%	17µM*
Cc1nc2ccc(NC(=O)Cc3ccsc3)cc2s1	12µM*	?	?	2.8µM*	?	12µM*
CCn1c(SCC(=O)Nc2ccc(C(C)=O)cc2)nc2ccccc21	16µM*	?	?	?	?	?
O=C(Nc1cccc(C(F)(F)F)c1)C1=CC=CN2CCS(=O)(=O)N=C12	5%	.	2%	-3%	22%	2%
COc1cc(/C=C2\SC(=Nc3ccc(O)cc3)NC2=O)cc(OC)c1O	?	.	-9%	-17%	-27%	-1%
CC(=O)c1cccc(OCc2cc(C(=O)N(C)CCC3CCOCC3)no2)c1	15%	.	?	26%	?	17µM*
COc1ccc(S(=O)(=O)N2CCCCCC2)cc1NC(=O)CN1C(=O)CNC1=O	0%	.	.	.	3%	.
